Data from PubChem BioAssay.
Calls of active or inactive are those of the source.

How the values were obtained:
[1] = small molecules captured by biotinylated probe aFSTL3 – biochemical, small-molecule microarray, fluorescence 635/667, stem cell growth factor project, primary screen (AID 1064); conditions: higher = more signal;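 note: measures binding of the biotinylated anti-FSTL3 antibody to printed compounds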
[2] = binders from COS7 lysate, DM2A8 probe, primary screen, torsin A project, cell lysate, small-molecule microarray, fluorescence 635/667 (AID 1065); conditions: higher = more signal, COS7 lysate expressing mutant human TOR1A
[3] = small molecules captured by biotinylated probe aFGF2 – biochemical, small-molecule microarray, fluorescence 635/667, stem cell growth factor project, primary screen (AID 1067); conditions: higher = more signal;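 note: measures binding of biotinylated aFGF2 protein to printed compounds on slides; z-score merges feature fluorescence and signal-to-noise across triplicate slides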
[4] = small molecules captured by biotinylated probe aFGF10 – biochemical, small-molecule microarray, fluorescence 635/667, stem cell growth factor project, primary screen (AID 1071); conditions: higher = more signal;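 note: score merges 667 nm spot intensity and signal to noise from triplicate slides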
[5] = target: Neurogenic locus notch homolog protein 2 (Homo sapiens) (UniProt Q04721); assay: small molecules binding Notch2 protein – biochemical, small-molecule microarray, 635 nm fluorescence, stem cell growth factors, primary screen (AID 1073); conditions: higher = more signal
[6] = target: Pro-neuregulin-1, membrane-bound isoform (Homo sapiens) (UniProt Q02297); assay: small molecules binding neuregulin-1 protein – biochemical, small-molecule microarray, fluorescence 635/667, psychiatric disease protein project, primary screen (AID 1075); conditions: NRG1 binding, 635 nm fluorescence, higher = more signal;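 note: score combines 667 nm spot fluorescence with signal to noise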
[7] = system: Neuregulin-1 EGF-like domain; assay: small molecules binding NRG1 EGF domain – biochemical, small-molecule microarray, 635 nm fluorescence, primary screen (AID 1081); conditions: higher = more signal;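 note: binding of the protein to compounds printed on small-molecule microarray slides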
[8] = FRG1 expression reporter modulators in myotubes – cell-based, C2C12 myotubes, firefly/Renilla luciferase, luminescence, FRG1 inhibition for FSHD, primary screen (AID 1084); conditions: FRG1 promoter luciferase, higher = more signal, called active from +8 up or from −8 down
[9] = small molecules captured by biotinylated probe aFST – biochemical, small-molecule microarray, fluorescence 635/667, stem cell growth factor project, primary screen (AID 1086); conditions: higher = more signal;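 note: score merges 667 nm fluorescence with signal-to-noise of each printed compound spot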
[10] = binders of probe aHhip on microarray, primary screen, stem cell growth factor project, biochemical, small-molecule microarray, fluorescence 635/667 (AID 1087); conditions: higher = more signal;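 note: score merges spot fluorescence at 667nm with spot signal to noise ratio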

Pro-neuregulin-1, membrane-bound isoform (Homo sapiens), sequence (Q02297 whole entry, looked up, the tested form may be a part, canonical isoform): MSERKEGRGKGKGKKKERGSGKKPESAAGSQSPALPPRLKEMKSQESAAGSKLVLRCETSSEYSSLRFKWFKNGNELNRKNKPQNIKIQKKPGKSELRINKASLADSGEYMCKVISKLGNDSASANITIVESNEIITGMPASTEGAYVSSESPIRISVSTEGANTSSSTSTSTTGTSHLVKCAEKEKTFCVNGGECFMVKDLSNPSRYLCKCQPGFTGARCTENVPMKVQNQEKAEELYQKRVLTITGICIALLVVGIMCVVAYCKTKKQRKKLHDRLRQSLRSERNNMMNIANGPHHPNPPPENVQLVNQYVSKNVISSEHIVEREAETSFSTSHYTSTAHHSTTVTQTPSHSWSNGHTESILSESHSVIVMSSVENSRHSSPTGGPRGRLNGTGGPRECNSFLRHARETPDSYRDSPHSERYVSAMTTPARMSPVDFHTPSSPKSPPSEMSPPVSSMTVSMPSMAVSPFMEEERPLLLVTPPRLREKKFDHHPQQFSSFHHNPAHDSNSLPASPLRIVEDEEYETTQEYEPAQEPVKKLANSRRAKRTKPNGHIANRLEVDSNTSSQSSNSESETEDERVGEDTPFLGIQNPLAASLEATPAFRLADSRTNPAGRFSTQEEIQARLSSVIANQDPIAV
Neurogenic locus notch homolog protein 2 (Homo sapiens), sequence (Q04721 whole entry, looked up, canonical isoform): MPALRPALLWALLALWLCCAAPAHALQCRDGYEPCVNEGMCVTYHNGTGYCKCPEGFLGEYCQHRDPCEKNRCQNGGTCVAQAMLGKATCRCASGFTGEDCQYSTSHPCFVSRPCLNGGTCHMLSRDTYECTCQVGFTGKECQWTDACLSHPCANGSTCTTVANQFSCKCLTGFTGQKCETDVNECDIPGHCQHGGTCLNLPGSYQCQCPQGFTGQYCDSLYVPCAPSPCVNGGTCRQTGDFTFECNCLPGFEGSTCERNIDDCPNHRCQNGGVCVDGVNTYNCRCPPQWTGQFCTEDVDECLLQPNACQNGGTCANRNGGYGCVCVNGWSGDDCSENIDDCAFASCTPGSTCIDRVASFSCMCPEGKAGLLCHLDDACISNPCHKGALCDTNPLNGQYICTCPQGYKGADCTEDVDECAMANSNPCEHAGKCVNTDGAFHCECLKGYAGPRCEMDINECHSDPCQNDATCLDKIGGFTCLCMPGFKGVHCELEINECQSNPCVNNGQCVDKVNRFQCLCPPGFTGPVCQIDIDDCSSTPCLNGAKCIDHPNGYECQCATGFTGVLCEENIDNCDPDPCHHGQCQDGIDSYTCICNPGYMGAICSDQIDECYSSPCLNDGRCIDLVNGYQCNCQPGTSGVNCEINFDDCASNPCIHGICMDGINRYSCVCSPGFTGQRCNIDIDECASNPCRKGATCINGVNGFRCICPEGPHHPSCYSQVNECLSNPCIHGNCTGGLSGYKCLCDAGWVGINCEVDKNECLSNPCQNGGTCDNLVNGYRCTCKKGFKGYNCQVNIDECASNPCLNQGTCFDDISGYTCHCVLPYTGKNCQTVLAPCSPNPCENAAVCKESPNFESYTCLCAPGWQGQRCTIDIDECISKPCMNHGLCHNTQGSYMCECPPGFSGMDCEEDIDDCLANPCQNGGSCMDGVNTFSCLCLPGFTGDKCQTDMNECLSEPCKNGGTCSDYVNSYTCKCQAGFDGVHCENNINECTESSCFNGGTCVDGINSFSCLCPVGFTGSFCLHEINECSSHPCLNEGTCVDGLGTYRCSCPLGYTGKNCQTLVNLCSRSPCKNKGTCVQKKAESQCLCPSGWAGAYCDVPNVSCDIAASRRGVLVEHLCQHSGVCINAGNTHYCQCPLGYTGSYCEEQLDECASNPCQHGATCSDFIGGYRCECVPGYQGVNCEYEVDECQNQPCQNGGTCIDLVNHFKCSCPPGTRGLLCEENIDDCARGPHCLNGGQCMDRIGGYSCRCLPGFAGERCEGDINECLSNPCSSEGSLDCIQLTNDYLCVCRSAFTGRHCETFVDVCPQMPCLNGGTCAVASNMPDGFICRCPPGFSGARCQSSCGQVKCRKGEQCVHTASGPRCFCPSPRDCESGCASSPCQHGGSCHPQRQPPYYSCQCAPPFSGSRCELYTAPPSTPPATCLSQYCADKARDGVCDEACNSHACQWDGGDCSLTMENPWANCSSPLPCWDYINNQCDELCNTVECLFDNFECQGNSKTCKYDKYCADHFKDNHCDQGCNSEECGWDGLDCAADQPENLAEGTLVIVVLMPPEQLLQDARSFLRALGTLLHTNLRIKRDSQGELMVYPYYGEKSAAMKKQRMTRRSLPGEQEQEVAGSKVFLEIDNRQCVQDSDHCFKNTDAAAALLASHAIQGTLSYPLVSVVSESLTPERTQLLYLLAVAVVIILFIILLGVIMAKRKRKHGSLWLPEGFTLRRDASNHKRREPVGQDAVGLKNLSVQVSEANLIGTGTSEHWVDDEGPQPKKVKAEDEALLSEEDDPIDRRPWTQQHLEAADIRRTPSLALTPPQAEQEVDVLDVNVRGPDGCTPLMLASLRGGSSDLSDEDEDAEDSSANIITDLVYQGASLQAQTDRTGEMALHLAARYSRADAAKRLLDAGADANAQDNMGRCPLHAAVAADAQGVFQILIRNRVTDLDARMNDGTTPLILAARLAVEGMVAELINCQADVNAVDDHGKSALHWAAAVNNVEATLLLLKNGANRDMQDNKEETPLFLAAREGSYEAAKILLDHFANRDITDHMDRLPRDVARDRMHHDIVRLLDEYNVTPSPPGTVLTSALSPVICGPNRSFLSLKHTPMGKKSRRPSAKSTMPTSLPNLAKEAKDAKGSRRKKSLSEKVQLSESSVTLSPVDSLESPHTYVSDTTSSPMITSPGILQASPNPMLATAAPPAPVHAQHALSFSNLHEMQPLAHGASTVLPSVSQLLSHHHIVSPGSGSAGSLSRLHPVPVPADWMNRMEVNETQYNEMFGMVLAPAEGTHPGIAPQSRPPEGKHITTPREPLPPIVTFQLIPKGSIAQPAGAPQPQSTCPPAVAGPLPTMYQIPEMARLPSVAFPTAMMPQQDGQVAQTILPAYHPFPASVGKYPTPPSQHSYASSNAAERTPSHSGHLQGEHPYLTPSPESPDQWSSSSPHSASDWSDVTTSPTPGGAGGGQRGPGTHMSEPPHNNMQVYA

SMILES	composite z-score [1]	composite z-score [2]	composite z-score [3]	composite z-score [4]	composite z-score [5]	composite z-score [6]	composite z-score [7]	z-score [8]	composite z-score [9]	composite z-score [10]
CN(C)CCCC[C@@H]1NC(=O)[C@H]2C[C@@H](C(=O)NCCCCCCNC(=O)CS)[C@@H](c3cccc(OCCO)c3)N2C1=O	0.272	0.447	-0.135	-0.217	-0.486	0.891	0.334	0.47 (inactive)	-0.346	0.411
CC(C)N1C(=O)[C@@]2(Cc3ccccc31)c1ccccc1C(=O)N(Cc1ccccc1C(F)(F)F)[C@H]2c1ccc(CO)cc1	-0.303	0.0613	-0.0775	0.108	0.339	0.39	1.46	-0.641 (inactive)	0.086	-0.116
CCCCC(=C=CC[C@@H](O)c1ccc(OCCO)cc1)CCO	-0.171	0.532	-0.087	0.558	-0.051	1.65	0.922	-0.58 (inactive)	0.0121	0.176
CC(C)(C)OC(=O)CC[C@]1(C(=O)N2CCOCC2)COC(c2ccc(OCCCO)cc2)=N1	-0.77	0.667	0.0476	0.0767	0.498	1.6	1.32	-0.462 (inactive)	0.163	-0.0275
[N-]=[N+]=NCc1ccccc1C[C@@]1(C(=O)NCCN2CCOCC2)N=C(c2ccc(OCCCO)cc2)O[C@@H]1c1ccccc1	-0.0252	-0.539	-0.0514	0.246	0.266	1.12	1.28	-3.05 (inactive)	0.804	-0.0994
COc1c(C)cc(-c2nc(-c3ccccc3)c3c(c2C)CO[Si]3(C(C)C)C(C)C)cc1C	-0.24	0.428	-0.134	0.146	0.442	-0.0636	-0.104	0.232 (inactive)	0.0724	-0.0994
COC(=O)C[C@H]1O[C@]2(C(=O)N(C)c3ccccc32)[C@@H](C)[C@@H]1[Si](C)(C)c1ccccc1	-0.486	0.0686	-0.0767	0.351	0.731	0.033	0.854	-2.11 (inactive)	0.333	0.357
COC(=O)[C@H](Cc1ccccc1)N1CC(C)(OC)O[C@@H](Cc2ccccc2)[C@H]1/C=C/C1CC1 (stereo not given in full)	0.016	0.12	-0.073	-0.194	0.144	0.0246	0.484	-0.218 (inactive)	-0.205	-0.331
COCCCNC(=O)[C@@]1(c2ccc([N+](=O)[O-])cc2)CC(=O)N(C2CCCCC2)[C@@H]1c1ccc(CO)cc1I	0.234	1.2	0.0247	0.0624	-0.161	0.944	1.31	-1.27 (inactive)	-0.0119	0.259
C=C(COC)/C(=C/C[C@@H](OC(=O)c1ccncc1)c1ccccc1OCCO)c1cnc2ccccc2c1	-0.421	0.749	-0.085	0.922	1.58	0.495	1.17	-0.828 (inactive)	0.525	-0.159
CC(C)C[C@@H]1NC(=O)[C@@H]2C[C@H](C(=O)NCCCCCCNC(=O)CS)[C@H](c3ccc(O)cc3)N2C1=O	-0.0857	1.48	-0.0202	0.938	0.604	1.35	1.37	0.0812 (inactive)	0.694	-0.0346
C=CCC(OC(C)=O)[C@@H]1[C@@H](N(Cc2cccc3ccccc23)C(=O)c2ccc(C)cc2)c2cc(OCCCO)ccc2N1C(=O)Cc1ccc2ccccc2c1 (stereo not given in full)	0.151	-0.124	0.0348	0.021	-0.0785	-0.158	-0.665	-2.29 (inactive)	0.0338	0.127
CN1C2C=C(c3ccc(CO)cc3)C(C3C(=O)N(C(N)=O)C(=O)C32)C1C1CC1 (stereo not given)	-0.153	0.103	-0.146	-0.0401	-0.161	0.0413	0.663	0.567 (inactive)	-0.0595	-0.201
CC(=O)NCCCC[C@@H]1NC(=O)[C@H]2C[C@@H](C(=O)NCCCCCN)[C@@H](c3ccc(O)cc3)N2C1=O	0.392	0.861	0.007	0.198	1	0.0529	1.2	-0.248 (inactive)	0.418	0.141
O=C1C2C=CC(C(O)c3ccccn3)N(Nc3ccc([N+](=O)[O-])cc3)C2C(=O)N1c1ccccc1 (stereo not given)	0.0747	0.369	0.0447	0.794	1.33	1.82	1.31	0.678 (inactive)	0.512	-0.0645
C=C(/C=C\CNS(=O)(=O)c1ccc(C)cc1)[C@H](O)[C@H]1CCCN1S(=O)(=O)c1ccccc1[N+](=O)[O-]	-0.0107	0.014	-0.114	0.108	0.361	0.618	0.577	-4.49 (inactive)	-0.105	0.0373
O=C1c2ccccc2[C@](Cc2ccccc2I)(C(=O)NCCN2CCOCC2)[C@H](c2ccc(CO)cc2)N1Cc1ccccc1C(F)(F)F	-0.103	0.321	-0.1	0.0371	0.614	1.2	1.25	-1.66 (inactive)	0.558	0.0156
C=CC[C@H](O)c1ccc(O)c(F)c1	0.226	-1.35	-0.076	-0.819	-1.73	-0.676	-0.502	1.17 (inactive)	-1.39	0.414

SMILES	composite z-score [1]	composite z-score [2]	composite z-score [3]	composite z-score [4]	composite z-score [5]	composite z-score [6]	composite z-score [7]	z-score [8]	composite z-score [9]	composite z-score [10]
COc1ccc(-c2cc3c(c(CCc4ccccc4)n2)[Si](C(C)C)(C(C)C)O[C@H]3c2ccccc2)cn1	-0.605	-0.678	-0.0754	0.0306	0.135	0.371	-0.598	0.0071 (inactive)	0.16	-0.164
C[C@]1(C(=O)O)c2ccccc2C(=O)N(Cc2cc(C(F)(F)F)cc(C(F)(F)F)c2)[C@H]1c1ccc(CO)cc1	-0.0018	-0.48	-0.152	0.159	-0.0211	-0.179	0.0653	0.192 (inactive)	0.192	-0.236
C[C@H]1C2[C@H](Cc3ccccc3)NC(=O)[C@]23C(=O)N[C@@H](Cc2ccccc2)C(=O)N2CCC[C@H]2C(=O)NC/C=C/CC/C=C/C3[C@@H]2O[C@]12C (stereo not given in full)	0.0522	0.483	-0.129	0.75	0.237	0.0519	1.03	1.28 (inactive)	0.101	-0.0618
CO[C@H]1O[C@H](CO)[C@@H](OC(=O)Nc2cccc(F)c2)[C@H](OC(=O)c2cc3ccccc3[nH]2)[C@H]1OC(=O)c1cc2ccccc2[nH]1	-0.277	-0.108	-0.0355	0.463	-0.0665	1.33	0.24	-1.46 (inactive)	-0.238	-0.0726
C=CCNC(=O)[C@H]1[C@@H]2C(=O)O[C@@H](c3ccccc3)[C@@H](c3ccccc3)N2[C@@H](c2ccc(O)cc2)[C@]12C(=O)Nc1ccccc12	0.318	0.111	-0.0628	-0.519	-1.15	0.992	1.09	-2.15 (inactive)	-0.228	0.0749
COc1cccc(C)c1NC(=O)O[C@H]1[C@H](OC(=O)Nc2ccccc2-c2ccccc2)[C@@H](OC(=O)Nc2ccccc2-c2ccccc2)[C@@H](OC)O[C@@H]1CO	-0.182	0.968	0.141	1.17	1.61	1.74	1.38	0.945 (inactive)	1.64	0.053
CC1CC/C=C\[C@H]2OC34C=CCN(C(C)C)C(=O)[C@H]3N(C(C)CO)C(=O)[C@@H]4C2C(=O)O1 (stereo not given in full)	-0.213	0.104	-0.129	-0.19	-0.0047	-0.43	0.238	-0.658 (inactive)	-0.088	-0.137
O=C1NC(=O)C2C1C=CC(C(O)c1ccc(F)cc1)N2Nc1ccc(Cl)cc1Cl (stereo not given)	0.848	-0.335	0.103	0.336	0.916	1.8	0.885	-0.068 (inactive)	0.0708	-0.374
C=C(CC1([C@@H](NP(=O)(c2ccccc2)c2ccccc2)[C@H]2C[C@@H]2CCCC)CC1)c1cccc(OC)c1	0.511	-0.411	0.112	0.343	1.47	0.0917	0.737	1.5 (inactive)	1.66	0.579
COCCCNC(=O)[C@]1(Cc2ccccc2CN=[N+]=[N-])N=C(c2ccc(OCCCO)cc2)O[C@@H]1c1ccccc1N=[N+]=[N-]	1.19	0.694	0.359	0.425	1.43	0.527	1.11	-0.881 (inactive)	0.762	0.0623
CS(=O)(=O)CCOC(=O)C1=CC(CCCO)=CC(C2CC2)N(Cc2sc3ccccc3c2Cl)C=C1C(=O)OCCS(C)(=O)=O (stereo not given)	-0.143	0.0105	0.0498	0.4	1.36	1.92	1.18	-0.133 (inactive)	0.903	-0.134
CC[C@@H](O[Si](C#C[Si](C(C)C)(C(C)C)C(C)C)(C(C)C)C(C)C)c1cn(Cc2cccc(Cl)c2)nn1	-0.385	0.6	-0.0594	0.238	0.863	-0.019	0.69	-0.0554 (inactive)	0.197	-0.0003
COc1ccc([Si](C)(C)[C@@H]2[C@@H](CC(=O)N3Cc4ccccc4C[C@H]3CO)O[C@]3(C(=O)N(Cc4ccc(I)cc4)c4ccccc43)[C@H]2C)cc1	-0.127	0.0826	-0.136	0.184	0.472	0.537	0.909	-2.83 (inactive)	0.259	-0.204
COCCOC(=O)N1C(=O)[C@@]2(c3cc(C#CC4(O)CCCCCC4)ccc31)[C@H](C(N)=O)[C@H]1C(=O)O[C@H](c3ccccc3)[C@H](c3ccccc3)N1[C@@H]2c1ccc(OCCO)cc1	-0.243	1.08	0.0664	0.69	1.42	0.775	1.22	1.1 (inactive)	0.388	0.189
C=C(C(=O)CC[C@H](OC(=O)c1ccccc1-c1ccccc1C(=O)O)c1ccc(OCCO)cc1)C(C)C	-0.525	0.166	0.0033	0.13	0.214	1.76	1.26	1.72 (inactive)	0.239	-0.0994
C=C(C(=O)CC[C@@H](OC(=O)c1ccccc1-c1ccccc1C(=O)O)c1ccc(OCCO)cc1)C(C)C	-0.49	0.235	0.0129	1.11	0.52	0.551	0.512	2.12 (inactive)	0.136	0.245
CCCCCN1CC=CC23O[C@@H]4/C=C\CCCOC(=O)C4[C@H]2C(=O)N(CCCCCO)[C@@H]3C1=O (stereo not given in full)	0.239	-0.291	-0.103	-0.501	-0.581	-0.315	-0.786	-0.225 (inactive)	-0.841	-0.164
